Experimental findings from PubChem BioAssay (NCI) are described below.

Several values for one entry are separate records, joined by “and”; a condition that tells them apart may be missing. Equal values may be shown once. This is part of a sample that, as a whole, favours compounds with a hit. Of some 83,000 tested, about 20% had one in any assay.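 Negative percent growth values reflect cell death: -40 means 40% of the cells present at the start died, and -100 means all died.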 Unmarked numbers belong to inactive results. Activity calls are given as the source filed them. Rule for the calls: active = growth percent below 10; inactive = the rest.

For one test, the system named is HL-60(TB) leukemia. Kind of test: NCI-60 one-dose screen, 48 h (100 = growth as untreated, 0 = no growth, -100 = all killed). The settings on record: 10 µM.
For `CC/C(=C(\c1ccccc1)c1ccc(OCCN(C)C)cc1)c1ccccc1`, the growth was 39.6%.
Still for that read-out and setting: the value for `COc1cc(NS(C)(=O)=O)ccc1Nc1c2ccccc2nc2ccccc12` was -43.9% (active) and -9.61% (active) and -4.58% (active); that for `Cc1[nH]c(-c2nc3ccccc3[nH]2)c(C)c1C(=O)NC(C)C1CCCCC1` (stereo not drawn) was 98.3%.
The same measure, in the same setting: for `CC(C)(C)c1cc(NC(=O)Cc2ccc(-c3cnc4cc(-c5cnn(CCN6CCOCC6)c5)ccc4n3)cc2)no1` the value was 4.17% (active); for `CC#C[C@]1(O)CC[C@H]2[C@@H]3CCC4=CC(=O)CCC4=C3[C@@H](c3ccc4c(c3)OCO4)C[C@@]21C`, 67.5%.
For `CCN(Cc1ccccc1)c1ccc(/C=C2\COc3ccccc3C2=O)cc1`, the growth was 78.3%.
The same measure, in the same setting: the value for `COc1ccc(Cl)cc1C(=O)NCCc1ccc(S(=O)(=O)NC(=O)NC2CCCCC2)cc1` was 121% and 103%; that for `Cc1c2oc3c(C)ccc(C(=O)N[C@@H]4C(=O)N[C@H](C(C)C)C(=O)N5CCC[C@H]5C(=O)N(C)CC(=O)N(C)[C@@H](C(C)C)C(=O)O[C@H]4C)c3nc-2c(C(=O)N[C@@H]2C(=O)N[C@H](C(C)C)C(=O)N3CCC[C@H]3C(=O)N(C)CC(=O)N(C)[C@@H](C(C)C)C(=O)O[C@H]2C)c(N)c1=O` was -24.3% (active); that for `O=c1[nH]cc(F)c(=O)[nH]1` was 59.7%.
Still for that read-out and setting: for `COc1cccc2c1C(=O)c1c(O)c3c(c(O)c1C2=O)C[C@@](O)(C(=O)CO)C[C@@H]3OC1CC(N)C(O)C(C)O1` (stereo partly drawn) the value was -21.8% (active).
`S=P(N1CC1)(N1CC1)N1CC1`: the growth is 99.5% and 32.7%.
Still for that read-out and setting: for `CN(Cc1cnc2nc(N)nc(N)c2n1)c1ccc(C(=O)N[C@@H](CCC(=O)O)C(=O)O)cc1` the value was 24.1%; for `COc1ccc(C(=O)/C=C/c2ccc(OCc3cccc(C(F)(F)F)c3)c(OC)c2)cc1OC`, 36.4%.

The test is the same for the next values; noted with them: 10 µM unless noted.
On to `O=C(c1cccc(C(=O)c2ccc3c4c(cccc24)C(=O)N(c2ccccc2)C3=O)c1)c1ccc2c3c(cccc13)C(=O)N(c1ccccc1)C2=O`, for which the growth was 103%.
Still for that read-out and setting: the value for `CCN(CC)c1ccc(C(=N)c2ccc(N(CC)CC)cc2)cc1` was -23.4% (active); that for `CCCCCCNc1cc(C)nc2ccc(OC)cc12` was 63.3%; that for `COc1cc([C@@H]2c3cc4c(cc3[C@H](O)[C@H]3COC[C@@H]23)OCO4)cc(OC)c1OC` was 57.8%.
In the case of `COc1cc(-c2csc(NC(=O)Nc3ccc(Cl)cc3Cl)n2)cc(OC)c1OC`, the growth was 17%.
Still for that read-out and setting: for `CC1(C)CC2=C3C=C[C@@H]4[C@@]5(C)CCC(=O)C(C)(C)[C@@H]5CC[C@@]4(C)[C@]3(C)CC[C@@]2(C(=O)O)CC1=O` the value was 66.8%.
Consider `CN(C)c1ccc(/C=N/NC(=O)COc2cc(=O)n(C)c3ccccc23)cc1`, for which the growth was 98.5%.
On the same count and under the same terms, the value for `ON1CCCC1` was 82.3%; that for `CCCCC(=O)Nc1ncc(Cc2ccc(Cl)cc2)s1` was 66.1%; that for `Cc1oc2c(C(=O)N/N=C\c3ccc(O)cc3O)c[nH]c2c1C` was -9.06% (active).
Regarding `Cc1nc2ccccc2c2nnc(SCC(=O)N(Cc3ccccc3)c3ccccc3)n12`, the growth is 105%.
On the same count and under the same terms, the value for `Cc1cccc(C)c1NC(=O)CSC(=S)N1CCCCC1` was 73.2%.
In the case of `COc1ccc(Nc2ncccc2C(=O)NCc2cn(Cc3cccc(Oc4ccccc4)c3)nn2)cc1`, the growth was 32.1%.
Same read-out and setting: the value for `Cc1cn(-c2cc(NC(=O)c3cncc(C#Cc4cnc(N)c5ncccc45)c3)cc(C(F)(F)F)c2)cn1` was 18.7%; that for `CN1C(=O)N(C)C2Nn3c(s/c(=C\c4ccc(Cl)cc4Cl)c3=O)=NC21` (stereo not drawn) was 41.5%.
